Test results reported in PubChem BioAssay (NCI).
This is part of a sample that, as a whole, favours compounds with a hit. Of some 79,000 tested, about 15% had one in any assay. Rule as the data show it: active = growth inhibition above about 70%; inactive = the rest.

Columns and labels:
[1] = NCI Yeast Anticancer Drug Screen. Data for the rad50 strain (AID 155);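 also: 0% = growth of vehicle-only cultures of the same strain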; details: S. cerevisiae rad50 strain growth inhibition; at 50.0 µM; stronger effect = higher value
Summary of the method: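 Cells are treated with compound, grown, and their growth is then scored against vehicle-only cultures of the same repair-deficient yeast strain.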

[2] = NCI Yeast Anticancer Drug Screen. Data for the mec2-1 strain (AID 157); details: S. cerevisiae mec2-1 strain, at 50.0 µM, stronger effect = higher value
Summary of the method: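 mec2-1 yeast strain, carrying an alteration in DNA damage repair or cell cycle control, was exposed to compounds; growth inhibition was measured relative to vehicle-treated controls.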

[3] = NCI Yeast Anticancer Drug Screen. Data for the sgs1 mgt1 strain (AID 161);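 also: 0% = growth of cultures given vehicle only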; details: S. cerevisiae sgs1 mgt1 strain, at 50.0 µM, stronger effect = higher value
Summary of the method: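 This yeast growth screen uses a strain with defined DNA-repair lesions; compound-treated growth is compared with vehicle-treated growth.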

[4] = NCI Yeast Anticancer Drug Screen. Data for the cln2 rad14 strain (AID 165);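 also: 0% = growth equal to vehicle treated cultures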; details: S. cerevisiae cln2 rad14 strain, at 50.0 µM, stronger effect = higher value
Summary of the method: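 Yeast carrying cln2 and rad14 alterations (cell cycle control and DNA damage repair) were exposed to compounds. Growth inhibition was measured against vehicle-treated controls.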

[5] = NCI Yeast Anticancer Drug Screen. Data for the bub3 strain (AID 167); details: S. cerevisiae bub3 mutant strain, at 50.0 µM, stronger effect = higher value
Summary of the method: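 Part of a panel of yeast mutants defective in DNA damage repair or cell cycle regulation. Each strain is grown with compound, and inhibition is calculated relative to solvent-treated cultures.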

[6] = NCI Yeast Anticancer Drug Screen. Data for the mlh1 rad18 strain (AID 175); details: S. cerevisiae mlh1 rad18 strain growth inhibition; at 50.0 µM; stronger effect = higher value
Summary of the method: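 Growth inhibition of the yeast strain was measured after compound exposure and expressed relative to vehicle-treated controls. The strain carries defined defects in DNA damage repair.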

Measured: growth inhibition

CC(=O)c1ccc(C)cc1
inactive: [1] -1.75% | [2] 6.1% | [3] -28.8% | [4] -2.8% | [5] -36% | [6] -11.6%

OC(CBr)CCBr (configuration not stated)
inactive: [1] -28.7% | [2] -31.1% | [3] -39.6% | [4] 3.45% | [5] -32.1% | [6] -32%

Cc1ccc(NC(=O)c2ccccc2Cl)cc1
inactive: [1] 12.4% | [2] -4.35% | [3] -13.3% | [4] -42% | [5] -6.3% | [6] 6.05%

CC(=O)Nc1ncc(S(=O)(=O)c2ccc([N+](=O)[O-])cc2)s1
inactive: [1] -28.1% | [2] -57.5% | [3] -17.1% | [4] -7.55% | [5] -41.2% | [6] -32.1%

O=C(N/N=C\c1ccc(Cl)cc1Cl)c1ccncc1
inactive: [1] 1% | [2] 6.85% | [3] 5.15% | [4] 19.2% | [5] -7% | [6] 3.5%

O=[N+]([O-])c1c(Cl)ncnc1Cl
inactive: [1] -52.5% | [2] -47.8% | [3] -56.8% | [4] -13.4% | [5] -48.1% | [6] -16.2%

CCN(CC)c1ccc2nc3ccc(N=Nc4ccc(N(C)C)cc4)cc3[n+](-c3ccccc3)c2c1
inactive: [1] 42.5% | [2] 52.5% | [3] 57.7% | [4] 54.9% | [5] 39.5% | [6] 38.9%

CN(C)CCOC(=O)Nc1ccc(Cc2ccc(NC(=O)OCCN(C)C)cc2)cc1
inactive: [1] -2.1% | [2] -25.2% | [3] -1.75% | [4] 8.25% | [5] 8.7% | [6] 8.3%

C/C(O)=C(/C=N\C(=S)Nc1ccc(S(=O)(=O)Nc2nccs2)cc1)C(=O)Nc1ccccc1C
inactive: [1] -14.3% | [2] 8.1% | [3] 15.3% | [4] 32.8% | [5] 7.65% | [6] -18.8%

C=CCC(OC(C)=O)c1ccc(OC)c(OC)c1 (configuration not stated)
inactive: [1] 11.3% | [2] 1.35% | [3] 14.7% | [4] -13.9% | [5] 8.7% | [6] 9.5%

CCOC(=O)/C(C#N)=C\c1c[nH]c2ccccc12
inactive: [1] 54.5% | [2] 23.9% | [3] 46.3% | [4] -1.2% | [5] 57.7% | [6] 59.2%

O=C(Nc1ccc([N+](=O)[O-])cc1)C(=O)Nc1ccc([N+](=O)[O-])cc1
inactive: [1] -8.7% | [2] -24.2% | [3] 11.6% | [4] -7.55% | [5] 3.1% | [6] 5.3%

Cc1nc(O)cc(=O)[nH]1
inactive: [1] 17.7% | [2] -6.9% | [3] -14.2% | [4] -6.95% | [5] -15.3% | [6] 10.1%

CC(=O)NNC(=S)/N=C\C(C(=O)c1ccccc1)=C(/O)c1ccccc1
inactive: [1] -41.4% | [2] -28.8% | [3] -14.4% | [4] 2% | [5] -15.4% | [6] -19.2%

CCOC(=O)c1c[nH][nH]c1=O
inactive: [1] -9.05% | [2] -8.45% | [3] -3.55% | [4] -18.2% | [5] 7.85% | [6] 5.8%

CN(C)c1ccc(/C=C/C(=O)c2ccc(NC(N)=O)cc2)cc1
inactive: [1] -8.35% | [2] 1.9% | [3] -4.5% | [4] -51.6% | [5] -18% | [6] -8%

FC(F)(F)c1cc(NC2=NCCN=C(Nc3cc(C(F)(F)F)cc(C(F)(F)F)c3)SS2)cc(C(F)(F)F)c1
inactive: [1] -14.1% | [2] -29.7% | [3] -10.8% | [4] -2% | [5] -22% | [6] -15.6%

COC1OC(COC(C)=O)C(OC(C)=O)C(OC(C)=O)C1OC(C)=O (configuration not stated)
inactive: [1] 10.7% | [2] 3.05% | [3] 47.2% | [4] -28.6% | [5] 2.05% | [6] 13.2%

O=C(O)CSCC(=O)Nc1cc(C(F)(F)F)ccc1Cl
inactive: [1] -28.1% | [2] -36.6% | [3] -25.8% | [4] -22.9% | [5] -11.3% | [6] -11.2%

CC(=O)N(CCCCCCN(C(C)=O)C(C)=O)C(C)=O
inactive: [1] -14.8% | [2] -9.25% | [3] -0.5% | [4] -0.55% | [5] -9.85% | [6] -6.15%

CCCCN(C=S)CCCC
inactive: [1] 9.65% | [2] -2% | [3] -5.7% | [4] 13.7% | [5] -2.2% | [6] 10.7%

OC1Cc2ccccc2C1
inactive: [1] -32.5% | [2] -26.4% | [3] -17.6% | [4] -31.8% | [5] -28.1% | [6] -18.6%
